Rows were chosen to be rich in hits. Some 1.6% of all compounds tested hit in one or more screens of this group.
gsp antagonist: antagonizes gsp, the McCune-Albright syndrome mutation; gsp-mutant cells, cAMP HTRF, 30 min; AID 624288; actives 0.4% (n = 340,000); Potency, µM (top dose mostly 76.9 µM), without a hit: at the top dose activity change, negative = inhibition, usual class: inhibitors; calls by dose curve; cell line not stated here;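 also: intracellular cAMP measured with PDE inhibitor Ro 20-1724 present during compound exposure; % is scaled to controls: 0 for no effect and ±100 for the full control effect; nearly all actives have a fitted effect of over 65% in size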
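Cells in G418 medium, seeded 16-24 h, 37C; buffer exchange to DPBS + 1 mM CaCl2, 0.5 mM MgCl2, 0.05% BSA; cpds in DMSO + […] (300 uM stock), 30 min 37C; HTRF cAMP detection.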
gsp ag: agonists of gsp mutant (McCune-Albright syndrome); gsp mutant cells, cAMP HTRF, 30 min; Potency, µM (doses to about 76.9 µM), without a hit: top-dose activation (cAMP increase), actives largely listed as activators; actives 0.13% (n = 340,000); AID 624287; active = well fitted activation curve with a large enough effect; inconclusive = small, poorly fitted or top-dose-only effect, or another doubt; inactive = no such curve, though single readings can be large or run the other way; cell line not stated here;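 also: phosphodiesterase inhibitor Ro 20-1724 added with compounds to block cAMP breakdown; nearly all actives have a fitted effect of over 60% in size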
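Cells stably selected in G418 were plated at 2000/well, grown 16-24 hr, then given compounds in DMSO with the PDE inhibitor […] (300 uM solution added) for 30 min at 37C; cAMP was read by HTRF.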
Mito fusion yeast: blocks mitochondrial division or promotes mitochondrial fusion; S. cerevisiae fusion-defective mutant growth rescue, CellTiterGlo 48 h; actives 0.23% (n = 320,000); Potency, µM (highest dose often 46.1 µM), for the others: top-dose growth rescue (activation), actives largely listed as activators; also: % of control where 0% means no effect; nearly all actives have a fitted effect of over 45% in size
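Read-out: ATP-based luminescence (CellTiterGlo, 10 min ambient) reporting growth of fusion-defective ts yeast after 48 hours at 37C on glycerol/ethanol YPEG medium in the presence of compound.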
FUS suppressor: FUS proteinopathy suppression in yeast; AID 1347120; actives 0.24% (n = 390,000); Potency, µM (series often up to 76.6 µM), most hits filed as activators; S. cerevisiae FUS-expressing, growth rescue, OD600, 24 h;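 also: plate controls were DMSO vehicle for no effect and reference control for full effect; nearly all actives have a fitted effect of over 55% in size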
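Cultures pregrown in 2.5% raffinose medium are shifted to minimal medium containing 2% galactose to express toxic FUS. Compounds are tested at several concentrations. After 24hr at 30C, growth is quantified at 600 nm absorbance.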
ALOX12 inh: inhibitors of human 12S-lipoxygenase ALOX12 | P18054 | purified 12hLO, xylenol orange hydroperoxide absorbance | Potency, µM (titrated, usually from 108 µM), for the others: at the highest dose activity change, negative = inhibition, actives largely listed as inhibitors | actives 1.1% (n = 580,000) | AID 1671190; also: % is scaled to controls: 0 for no effect and ±100 for the full control effect
Target sequence (P18054 whole entry, looked up): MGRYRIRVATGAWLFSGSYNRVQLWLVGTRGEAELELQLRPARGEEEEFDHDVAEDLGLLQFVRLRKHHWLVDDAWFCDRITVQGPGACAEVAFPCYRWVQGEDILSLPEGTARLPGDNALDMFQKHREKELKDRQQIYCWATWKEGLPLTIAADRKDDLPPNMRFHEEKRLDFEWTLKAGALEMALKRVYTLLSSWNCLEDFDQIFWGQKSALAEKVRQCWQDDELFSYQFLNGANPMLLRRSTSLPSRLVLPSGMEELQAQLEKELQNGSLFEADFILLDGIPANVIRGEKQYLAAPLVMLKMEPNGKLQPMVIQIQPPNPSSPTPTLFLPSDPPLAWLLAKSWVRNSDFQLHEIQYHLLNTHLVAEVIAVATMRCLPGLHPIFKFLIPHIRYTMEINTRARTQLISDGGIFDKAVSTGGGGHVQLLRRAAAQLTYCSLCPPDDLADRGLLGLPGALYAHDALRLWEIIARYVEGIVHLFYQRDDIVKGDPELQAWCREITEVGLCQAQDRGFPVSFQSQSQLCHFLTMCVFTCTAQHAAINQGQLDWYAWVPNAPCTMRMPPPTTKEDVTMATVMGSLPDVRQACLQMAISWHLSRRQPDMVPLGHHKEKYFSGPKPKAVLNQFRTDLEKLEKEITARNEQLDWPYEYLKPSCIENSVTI
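Hydroperoxide product was detected by ferrous iron/xylenol orange as the 573 to 405 nm absorbance ratio. Arachidonic acid at 40 uM (final) was turned over for 30 min at room temperature by 150 nM human 12hLO, pH 7.0 Hepes buffer, after 15 min compound preincubation.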
Numbers without * were called inactive; i = inactive; ? = inconclusive; . = no result given; ! = not confirmed by another sample; [ ] = another dose, or the depositor's remark. Unless noted, calls follow the shape of the dose curve; as a rule, active = well fitted curve in the direction sought with a large enough effect; inconclusive = small, poorly fitted or top-dose-only effect, or another doubt; inactive = no such curve, though single readings can be large; an effect the other way counts as inactive or inconclusive. Potency is read from the fitted curve at half-maximal effect.

SMILES | gsp antagonist | gsp ag | Mito fusion yeast | FUS suppressor | ALOX12 inh
O=c1oc2ccccc2cc1-c1ccccc1 | 1.9% | 14.8% | ? | i | 2.4%
CN(C)CCCn1c(=O)[nH]c(=O)c2c1ncn2C | . | . | . | . | 27.3%
COc1ccc(OC)c(NC(=O)C(CC(C)C)N2Cc3ccccc3C2=O)c1 (stereo not given) | . | . | . | . | -4.9%
O=[N+]([O-])c1ccc(S(=O)(=O)Nc2ccc(-c3ccc(N4CCCC4)nn3)cc2)cc1 | 20µM* | 4.3% | 5.8% | i | -2.1%
Cc1nn(-c2ccc(F)cc2)c(-n2cccc2)c1C(=O)NCCN1CCCCC1C (stereo not given) | . | . | . | . | -28.4%
CC(=O)c1ccccc1OCC(O)CN1CCN(CCN2C(=O)c3cccc4cccc(c34)C2=O)CC1 (stereo not given) | 31.6µM* | -15.7%[15.4 µM] | 1.8% | i | 3.3%
CC12CCC(C(=O)N3CCc4ccccc43)(CC1=O)C2(C)C (stereo not given) | -0.6% | -21.4% | 14.1µM* | i | 23.7%
CN1CC(=O)N(c2ccc(Cl)cc2)Cc2c1ncnc2N1CCC(O)CC1 | . | . | . | . | 36.4%
COCCn1c(CCC(=O)Nc2cc(C)cc(C)c2)nc2c1c(=O)[nH]c(=O)n2CC(C)C | . | . | . | . | 16.0%
COC(=O)[C@]12C[C@H](CC(=O)N3CCCC3)C(=O)N(Cc3ccc4c(c3)OCO4)C1=C[C@H](C(C)C)O[C@@H]2C1CC1 | . | . | . | i | .
O=C1C2C3c4ccccc4C(C(=O)O)(c4ccccc43)C2C(=O)N1c1ccccc1C(F)(F)F (stereo not given) | . | . | . | . | -32.7%
CCCC(=O)Nc1ccc2nc(N3CCN(C(=O)OCC)CC3)cc(C(=O)O)c2c1 | . | . | . | . | 7.94µM*
CCCCCCNc1nc2c(c(=O)n(C)c(=O)n2C)n1Cc1cc(OC)ccc1Cl | . | . | . | . | -1.4%
FC(F)Sc1ccc(NC(=S)NC(c2ccccc2)c2ccccc2)cc1 | -9.3% | -19.5% | 6.8% | i | 39.8µM*
CCn1c(SCC(=O)Nc2sccc2C(N)=O)nnc1C1CC1 | 50.1µM* | 5.0% | -1.0% | i | 184.5%
CCOC(=O)c1oc2cc(OC(=O)c3ccco3)ccc2c(=O)c1-c1ccc(Br)cc1 | . | . | . | . | 42.0%
Cn1c(=O)c2c([nH]c(=S)n2CCCc2ccccc2)n(C)c1=O | -2.6% | 1.6% | 1.6% | i | 1.26µM*
Cc1ccc(C(=O)OCC(=O)Nc2sc3c(c2C#N)CCCC3)cc1NC(=O)c1ccco1 | ? | -10.0% | 0.6% | i | 35.5µM*
Cc1nn(-c2ccc(C(C)C)cc2)c(C)c1[C@@H]1C=C[C@@H](NC(=S)NC2CCCCC2)C1 | . | . | . | . | 39.8µM*
Cc1nc(CCCNC(=O)[C@H]2CNC[C@@H](C(=O)N3CCOCC3)C2)sc1C | . | . | . | . | 10.2%
COC(=O)[C@@H]1Cc2nc[nH]c2CN1Cc1ccc([N+](=O)[O-])cc1 | . | . | . | . | 10µM*
CC(C)Cn1nc(C(=O)N2CCC(C(=O)Nc3ccc4c(c3)OCO4)CC2)c2ccccc2c1=O | . | . | . | . | 9.3%
CCOc1ccc(C2=NNC(c3cccnc3)=Nc3ccc(OC)cc32)cc1 | -10.9% | -2.4% | -0.7% | i | -5.4%
C=CCNC(=S)Nc1sc2c(c1C(=O)OCC)CC(C)(CC)OC2 (stereo not given) | 7.94µM* | -1.7%[15.4 µM] | 0.5% | ? | ?
CCC(CC)C(=O)Nc1ccc(F)cc1 | . | . | . | . | -19.1%
SMILES | gsp antagonist | gsp ag | Mito fusion yeast | FUS suppressor | ALOX12 inh
O=C(CCCSc1ccccc1)Nc1nc(-c2ccco2)c(-c2ccco2)s1 | -9.4% | -16.9% | -5.5% | i | 15.8µM*
COC(=O)c1sc(=S)n(-c2ccccc2OC)c1N | -1.4% | -5.8% | -3.2% | i | 0.0%
Cc1ccc(CCN2CCC3(Cc4ccccc4CN([S+](C)(=O)[O-])C3)C2)cc1 (stereo not given) | . | . | . | . | 7.08µM*
CC(C)NC(=O)c1cccc2c1CCCN2CC(=O)NC1CCCC1 | . | . | . | . | -18.2%
Cc1c(CC(=O)N2CCC(O)CC2)c(=O)oc2cc3c(cc12)CCC1(CCCCC1)O3 | . | -93.1% | . | 31.6µM* | -0.1%
COC(=O)[C@]12CCCCC=C1N(CCc1ccc(OC)c(OC)c1)C(=O)[C@H](CC(=O)NCc1ccc(OC)c(OC)c1)C2 | . | . | . | ? | 0.1%
Cc1cc(NC(=O)C(C)Sc2nnc3c(Cl)cc(C(F)(F)F)cn23)no1 (stereo not given) | . | . | . | . | 3.1%
Cc1ccc(S(=O)(=O)N2CN(Cc3ccco3)c3nc4ccccc4nc32)cc1 | -8.6% | -4.1% | 1.9% | i | 246.5%
COC(=O)c1sc(=S)n(-c2ccc(Br)cc2)c1N | . | . | . | . | 11.2µM*
O=c1cc(CN2CCCCC2c2ccccn2)[nH]c2ccc(F)cc12 (stereo not given) | . | . | . | . | 7.94µM*
O=C(Nc1nnc(C2CC2)s1)C1COc2ccccc2O1 (stereo not given) | . | 3.4%[15.4 µM] | -2.3% | i | 159.5%
O=C(Nc1c(-c2ccccc2)[nH][nH]c1=O)c1ccc2c(c1)OCO2 | . | . | . | i | -1.6%
CCOC(=O)[C@]12CCCC=C1N(Cc1ccc(OC)cc1)C(=O)[C@@H]2CC(=O)NCC12CC3CC(CC(C3)C1)C2 | . | . | . | 17.8µM* | .
Cc1ccc([C@H]2C[C@@H](O)[C@@H](O)[C@@H]2NCc2ccccc2)cc1 | . | . | . | . | -3.3%[176 µM]
CCOc1ccc(-n2c(SCC(=O)c3ccccc3Cl)nnc2-c2ccncc2)cc1 | . | . | . | 17.8µM* | .
COc1cc(C)c(NC(=O)c2ccc3c(c2)NC(=O)CS3)cc1OC | . | . | . | . | 20µM*
CCn1c(COc2ccc(Cl)cc2)nnc1SC1CCc2ccccc2C1=O (stereo not given) | ? | -16.6% | 17.8µM* | i | 3.5%
Oc1ccc(Br)cc1/C=N/n1c(COc2ccccc2)n[nH]c1=S | -10.8% | -12.8% | -7.2% | i | 8.91µM*
Cc1ccsc1CN1CCCCCCN(C)C(=O)[C@@H]2CCC[C@@H]21 | . | . | . | . | 182.3%
CCOC(=O)C(=NC(C)CC)NNc1ccc(Br)cc1 (stereo not given) | -9.6% | 9.7% | 21.6% | i | 28.2µM*
NC(=O)CSc1nc2scc(-c3ccco3)c2c(=O)n1-c1ccccc1 | -9.0% | -27.8% | 2.9% | 22.4µM* | ?
COCCn1cc2c3c(cccc31)CN(C(=O)c1cc(F)ccc1Cl)CC2 | . | . | . | . | 25.1µM*
CS(=O)(=O)Oc1ccc2c(c1)O/C(=C\c1ccc(Cl)cc1)C2=O | . | . | . | . | 0.2%
C[C@H](CO)N1C[C@H](C)[C@@H](CN(C)S(=O)(=O)c2cccs2)Oc2ccc(NC(=O)Nc3ccc(C(F)(F)F)cc3)cc2C1=O | -2.0% | . | . | i | ?
CCOC(=O)c1c(NC(=O)COc2cccc3c2CCN(C)C3=O)sc2c1CCC2 | 14.1µM* | -39.6% | 19.1% | i | ?

Screens deposited in PubChem BioAssay by National Center for Advancing Translational Sciences (NCATS).
